From PubChem
Only a selection was taken, and hits are over-represented in it overall.
Rango-impB inh: prevents formation of the Rango-importin beta complex; Potency, µM (titrated, usually from 92.2 µM), inactives show at the highest dose inhibition of complex formation; AID 540263; Q14974; Rango CFP/YFP FRET sensor + importin beta, 45 min; 0.031% of 340,000 active;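 note: potency is the fitted concentration of half-maximal effect; 0% = DMSO wells and 100% = buffer wells lacking importin beta; nearly all actives have a fitted effect of over 15% in size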
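Inhibition scored from the CFP 486 nm/YFP 530 nm FRET ratio 45 min after adding 0.125 microM importin beta to 50 nM Rango biosensor preincubated 5 min with compound (room temperature, PBS with DTT, Tween-20, BSA). No-importin wells as positive control.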
MBNL1-CUG inh: inhibitors of human MBNL1 binding to CUG repeat RNA. Potency, µM (top dose mostly 57.5 µM), for the others: top-dose activity change, negative = inhibition, hits mostly inhibitors. Q9NR56. AID 2675. TR-FRET MBNL1-His/biotin-(CUG)12 binding, 665/545 ratio. 0.036% of 280,000 active; active = well fitted inhibition curve with a large enough effect in the signal ratio, with a control signal flat, not every such curve was filed as active; inconclusive = small, poorly fitted or top-dose-only effect, or effect the other way, or a change in a side signal; inactive = no such curve, though single readings can be large or run the other way; the % refers to the signal ratio; note: potency is the fitted concentration of half-maximal effect; % is set by controls: 0 for no effect and ±100 for the full control effect
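TR-FRET readout: Ex 340 nm, 665/545 nm emission ratio, normalized to buffer-only (basal) and MBNL1-(CUG)12 controls. Complex of MBNL1-His with Biotin-(CUG)12, compounds 92 nM–58 uM, incubated 60 min at room temperature.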
Rango dissoc inh: prevents RanGTP from dissociating the Rango-importin beta complex; 0.071% of 340,000 active; AID 540253; O95149+P62826; Potency, µM (titrated, usually from 46.1 µM), for inactives: top-dose activity change, negative = inhibition; Biochemical FRET Rango-importin beta, RanGTP-induced dissociation; note: potency is the fitted concentration of half-maximal effect; % of control where 0% means no effect; nearly all actives have a fitted effect of over 45% in size
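Compounds sat 5 min at room temperature with 0.1 uM Rango biosensor plus 0.25 uM importin beta, then FRET pre-read. RanGTP-RCC1 (0.6 uM Ran, 2mM GTP, 0.2 uM RCC1) added for 45 min, and the CFP/YFP post-read measured blocked complex dissociation.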
ClpP mod: qHTS Assay for Activators of ClpP. ATP-dependent Clp protease proteolytic subunit (Bacillus subtilis (strain 168)), P80244. purified B. subtilis ClpP, FRET peptide cleavage, 20 min. Potency, µM (titrated, usually from 57.5 µM), for inactives: at the top dose activity change, negative = active. 1.9% of 340,000 active. AID 651965, 2013; active = well fitted falling curve with a large enough effect; inconclusive = small, poorly fitted or top-dose-only effect; inactive = no such curve, though single readings can be large or run the other way; note: potency is the fitted concentration of half-maximal effect; the source files actives as falling curves though it sought activators and does not explain the sign; nearly all actives have a fitted effect of over 65% in size
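FRET quenching reversal measured ClpP activation: 10 microg/mL B. subtilis ClpP at pH 8 with the FRET-FV decapeptide, read at 430 nm after 320 nm excitation. The 20-min minus 0-min signal was scaled between DMSO/no-enzyme wells and ADEP (5.8 microM final).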
CBFb RUNX1 block: CBF-beta/RUNX1 interaction disruption. 230,000 tested, under 10 active. AlphaScreen CBFb-His/RUNX1-biotin binding, biochemical. Potency, µM (titrated, usually from 59.8 µM), without a hit: top-dose activity, negative = inhibition, hits mostly inhibitors. AID 1477. Q01196+Q13951; active = well fitted curve in the direction sought with a large enough effect; inconclusive = small, poorly fitted or top-dose-only effect, or another doubt; inactive = no such curve, though single readings can be large; an effect the other way counts as inactive or inconclusive; note: % of control where 0% means no effect
Target sequence (Q01196 whole entry, looked up): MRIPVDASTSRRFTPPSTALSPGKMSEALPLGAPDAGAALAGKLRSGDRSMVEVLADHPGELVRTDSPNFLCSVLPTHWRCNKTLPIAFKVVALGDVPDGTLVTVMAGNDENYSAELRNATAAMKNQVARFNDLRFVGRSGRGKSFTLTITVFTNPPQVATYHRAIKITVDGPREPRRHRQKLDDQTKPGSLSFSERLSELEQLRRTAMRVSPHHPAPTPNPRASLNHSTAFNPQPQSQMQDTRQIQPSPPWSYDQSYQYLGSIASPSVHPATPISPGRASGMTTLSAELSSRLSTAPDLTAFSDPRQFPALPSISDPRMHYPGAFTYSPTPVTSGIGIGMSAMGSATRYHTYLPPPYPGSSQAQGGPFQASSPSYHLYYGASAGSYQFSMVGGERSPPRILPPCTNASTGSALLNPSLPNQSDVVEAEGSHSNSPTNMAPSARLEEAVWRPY
Target sequence (Q13951 whole entry, looked up): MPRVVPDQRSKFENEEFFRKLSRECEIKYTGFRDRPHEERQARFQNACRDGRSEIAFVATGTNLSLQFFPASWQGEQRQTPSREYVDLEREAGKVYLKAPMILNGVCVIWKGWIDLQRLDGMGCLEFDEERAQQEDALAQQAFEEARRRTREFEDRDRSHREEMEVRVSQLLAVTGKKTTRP
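AlphaScreen proximity signal reports loss of binding between His-tagged CBF-beta and biotin-labelled RUNX1, each at 30 nM. Proteins are pre-associated for 20 minutes, compounds added for 15 minutes, then beads for 90 minutes, all at ambient temperature.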
ClpP inh valid: validation of B. subtilis ClpP protease hits (inhibitors) | 40% of 470 active | purified B. subtilis ClpP, FRET-FV substrate cleavage, 20 min | shares compounds with ClpP mod | Potency, µM (series often up to 57.5 µM), without a hit: top-dose activity change, negative = inhibition, most hits filed as inhibitors; active = well fitted curve in the direction sought with a large enough effect; inconclusive = small, poorly fitted or top-dose-only effect, or another doubt; inactive = no such curve, though single readings can be large; an effect the other way counts as inactive or inconclusive; note: potency is the fitted concentration of half-maximal effect; % is set by controls: 0 for no effect and ±100 for the full control effect; nearly all actives have a fitted effect of over 70% in size
Active calls of the source: *; ? = inconclusive; · = no result shown. Unless noted, calls come from the whole dose curve.

SMILES	Rango-impB inh	MBNL1-CUG inh	Rango dissoc inh	ClpP mod	CBFb RUNX1 block	ClpP inh valid
COC(=O)Nc1c(-c2ccccc2)nc2ccccn12	-3%	-3%	-3%	7.9µM*	2%	27µM*
Cc1nc(-c2ccccc2)cc(N2CCCC2)n1	0%	-9%	11%	-6%	4%	·
COc1ccc(NC(=O)C(=O)NCc2ccco2)c(OC)c1	·	·	·	-1%	·	·
COc1cc2c(O)c3c(c(-c4ccc5c(c4)OCO5)c2cc1OC)C(=O)OC3	?	0%	?	?	1%	·
Cc1ccc(C)c(Nc2nc3c(S(=O)(=O)c4ccccc4)nnn3c3ccccc23)c1	-4%	·	5%	55%	1%	22µM*
COc1c2ccoc2nc2c(OC)c(O[C@@H]3O[C@H](C)[C@@H](O)[C@@H](O)[C@H]3O)ccc12	·	·	·	·	0%	·
CCOC(=O)c1c(-c2ccccc2)oc2ccc(O)cc12	-3%	12%	0%	-14%	·	·
COc1cc(OC)c2c(=O)cc(-c3ccccc3)oc2c1	-1%	-1%	11%	-22%	10%	·
COc1ccc(-c2cc(C(=O)N3CCC3)c3ccccc3n2)cc1OC	2%	·	29%	3.2µM*	·	-2%
CN(C)C(=O)c1ccc(S(=O)(=O)NCc2ccccc2Cl)s1	·	·	·	0%	·	·
COc1ccc(-n2c(=O)c3c4c(sc3n(Cc3ccc(F)cc3)c2=O)CN(C(C)=O)CC4)c(OC)c1	·	·	·	0%	·	·
CC(C)(C)C1CCc2c(sc(NC(=O)c3ccco3)c2C(N)=O)C1 (stereo unspecified)	0%	181%	-1%	107%	2%	31µM*
COCCCNC(=O)CC(NS(=O)(=O)c1ccc(C)cc1)c1ccco1 (stereo unspecified)	2%	-10%	4%	3.2µM*	4%	-7%
COC(=O)c1[nH]c2cccc(OC)c2c1NC(=O)CCN1CCN(c2ccccc2OC)CC1	-8%	-10%	16%	?	0%	·
COc1ccc(-c2cc(C(=O)N(C)CC(=O)Nc3cccc(F)c3)c3ccccc3n2)cc1	0%	·	3%	6.3µM*	·	24µM*
C=CCNC(=S)NNc1nc2c(c(=O)[nH]1)C1(CCCC1)Cc1ccccc1-2	0%	-22%	-12%	-15%	-18%	·
c1coc(CNc2ncnc3c2[nH]c2ccccc23)c1	·	·	·	5%	·	·
Cc1ccc(S(=O)(=O)c2c(N)n(NC(=O)C3CC3)c3nc4ccccc4nc23)cc1	?	?	?	33%	12%	·
Cn1c(=O)n(C)c2cc(NS(=O)(=O)c3ccc(C(C)(C)C)cc3)c(NCc3ccccc3)cc21	·	·	·	3.5µM*	·	22µM*
CCCNC(=O)c1ccc(-c2nc3ccccc3s2)s1	?	?	?	2.8µM*	-2%	24µM*
Cc1ccc(Cl)cc1NC(=O)CCc1c(C)nc2c3cccnc3nn2c1C	·	·	·	3.5µM*	·	19µM*
O=C(c1cc(-c2cccs2)nc2ccccc12)N1CCN(c2ccccc2)CC1	7%	3%	15%	·	-6%	·
Cc1cc(N2CCN(c3ccc(F)cc3)CC2)n2cnnc2n1	·	·	·	2%	·	·
CCCCCCC(=O)Nc1ccc(C(=O)N/N=C/c2cccnc2)cc1	-2%	4%	4%	5%	2%	·
Cc1ccc(CC(=O)N2CCN(c3cccc(C(F)(F)F)c3)CC2)cc1	-2%	-7%	9%	10µM*	6%	0%
SMILES	Rango-impB inh	MBNL1-CUG inh	Rango dissoc inh	ClpP mod	CBFb RUNX1 block	ClpP inh valid
COc1cc(NC(=O)CCS(=O)(=O)c2ccc3c(c2)CC(=O)N3C)cc(OC)c1OC	·	·	·	0%	·	·
CC(=O)Nc1cccc(NC(=O)Nc2ccc(C)c(Cl)c2)c1	-2%	1%	21%	1.8µM*	12%	0%
Cc1ccc(NC(=O)c2ccc(NC(=O)c3ccccc3)cc2)cc1C	1%	-4%	4%	202%	·	24µM*
CCN(CC)S(=O)(=O)c1cccc2c(N(C)C)cccc12	?	16%	-2%	3.5µM*	?	-4%
COc1ccc(-c2nc3ccccc3s2)cc1NC(=O)c1ccc(F)cc1	·	·	·	89%	·	22µM*
O=c1cc(-c2ccco2)oc2ccc(Cl)cc12	-8%	4%	2%	2.8µM*	4%	?
Cc1nc(Nc2ccncc2)c2oc3ccccc3c2n1	-1%	-4%	0%	14µM*	1%	·
CCOc1ccc2nc(-c3ccccc3)[nH]c2c1	0%	-4%	-5%	7.1µM*	6%	6.9µM*
Cc1ccc(/C=C2/C(=N)N3N=C(CC(=O)N4CCCC4)SC3=NC2=O)o1	0%	?	7%	0%	·	·
CCCC1CCC(c2ccc(C(N)=O)cc2)CC1 (stereo unspecified)	2%	1%	-12%	74%	-3%	0%
COc1cc2c(cc1NC(=O)CN1CCN(S(=O)(=O)c3ccccc3F)CC1)oc1ccccc12	-2%	0%	-21%	3.5µM*	-2%	?
CCOc1ccc(C(=O)NCc2ccc3c(c2)CCN3C(=O)c2ccc(Cl)cc2)cc1	·	·	·	-4%	·	·
Cc1ccc(C(=O)Nc2cccc(-c3nc4ccccc4o3)c2)c(Cl)c1	·	·	·	76%	·	?
NC(=O)c1ccc2c(c1)OCCO2	-3%	-4%	14%	31%	-2%	-2%
COc1cccc(NC(=O)c2cc([N+](=O)[O-])ccc2NCc2cccnc2)c1	-5%	?	-14%	42%	-15%	0%
Cc1cccc(N2CCN(C(=O)c3cn(C4CCCCC4)c(=O)c4c3c3ccccc3n4C)CC2)c1C	·	·	·	8.9µM*	·	-23%
CCCCC[C@H](O)/C=C/[C@H]1[C@H](O)CC(O)[C@@H]1C/C=C\CCCC(=O)O (stereo partly specified)	·	·	·	·	10%	·
COc1ccc(CNC(=O)CSc2nc(-c3ccc(OC)cc3)cc(C(F)(F)F)n2)cc1	·	·	·	-15%	·	·
CCCCC[C@H](O)/C=C/C=C\C/C=C\C/C=C\CCCC(=O)O	·	·	·	·	22%	·
